This is an account of results in PubChem BioAssay AID686979 (National Center for Advancing Translational Sciences (NCATS), 2013).

Screen size: about 420,000 compounds; about 50,000 (12%) were called active. A call without a number means that no potency is given here. Not shown: some 26% with an inconclusive outcome. The call rests on the fitted dose curve; in most records, active means well fitted inhibition curve with a large enough effect; inconclusive means small, poorly fitted or top-dose-only effect; inactive means flat fitted curve, though single readings scatter. For the sample, actives were picked, then their nearest neighbours and some compounds at random.
Potency means the concentration at half of the fitted maximal effect.

The test in a line: qHTS for Inhibitors of human tyrosyl-DNA phosphodiesterase 1 (TDP1): qHTS in cells in presence of CPT. Further: nearly all actives have a fitted effect of over 55% in size. The following applies: chicken DT40 Tdp1-/-;hTDP1 cells + 20 nM CPT, ATP luminescence, 48 h; series mostly up to 46.2 µM. In outline: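 Cell growth measured by CellTiter-Glo luminescence after a minimum 48 h, 37 C compound exposure with 20 nM CPT in Tdp1-knockout DT40 cells stably expressing hTDP1, seeded 400/well; qHTS titration format.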
In general terms: In qHTS, concentration-response curves come from the screen itself.
Turning to `COc1cccc(Cn2c(=O)c(CCc3ccccc3)nc3cnc(N(C)C)nc32)c1`, the Potency result is “inactive”. On the same count and under the same terms, with `Cc1ccn2c(=O)nc(SCC(=O)NCc3ccc4c(c3)OCO4)nc2c1` the entry was “inactive”; with `O=C(O)c1ccccc1C(=O)NC1=NN(c2ccccc2)CC1`, “inactive”; with `O=C(Nc1ccc2c(c1)OCCO2)c1cnccn1`, “inactive”. For `Cn1c(=O)cc(OCC(=O)N2CCN(c3ccccc3)CC2)c2ccccc21`, the Potency result was “inactive”.

Regarding `CCc1ccc(NC(=O)CN2C(=O)COc3ccc(S(=O)(=O)N4CCCC4)cc32)cc1`, the Potency result is “inactive”. As to `N#CCCN(C(=O)COC(=O)c1ccc(S(=O)(=O)N2CCCCCC2)cc1)c1ccccc1`, the Potency entry is “inactive”.

With `CCN(CC)C(=O)Cn1cc(S(=O)(=O)CC(=O)NCc2ccc3c(c2)OCO3)c2ccccc21`, the Potency result was “inactive”. With `CCN(C(=O)CSc1nc(N)cc(=O)[nH]1)C1CCS(=O)(=O)C1` (configuration not stated), the Potency entry was “inactive”. As for `COc1ccc(C2/C(=C(/O)c3ccccc3)C(=O)C(=O)N2C)c(OC)c1` (configuration not stated), the Potency entry is “inactive”. As to `Cc1ccc2c(C)nc(N3CCCC(C(=O)NC(C)(C)CO)C3)nc2c1` (configuration not stated), the activity change, negative = growth inhibition was -5.72% [at 9.04 µM] (inactive). With `COc1cccc(-n2cc(C(=O)O)c3ccccc3c2=O)c1`, the Potency result was “inactive”.

For `O=C1CSc2ccc(C(=O)NCc3ccccn3)cc2N1`, the Potency entry is “inactive”.

As to `COc1cc(NC(=O)CCS(=O)(=O)c2ccc3c(c2)oc(=O)n3C)cc(OC)c1`, the Potency entry is “inactive”. `Cc1nn(-c2ccccc2)c2c1C(c1ccc(F)cc1)C(C#N)=C(N)O2` (configuration not stated): the Potency entry is “inactive”. For `CCS(=O)(=O)Nc1ccc(C(=O)NCCSc2ccccc2)cc1`, the Potency entry was “inactive”. For `CCC(=O)NCc1cc(-c2nn(C)c(=O)c3ccccc23)ccc1OC`, the Potency entry is “inactive”. On to `O=C(O)c1ccccc1-c1cccc2nncn12`, for which the Potency result was “inactive”. `CCOC(=O)C1CCN(C(c2ccc(F)cc2)c2sc3nc(-c4ccco4)nn3c2O)CC1` (configuration not stated): the Potency result was “inactive”.

As for `CN(C(=O)CN1C(=O)NC(C)(CCc2ccccc2)C1=O)c1ccccc1` (configuration not stated), the Potency result is “inactive”.

As to `O=C(COc1ccc(S(=O)(=O)NCc2ccccc2)cc1)N1CCOCC1`, the Potency result is “inactive”. Take `C[N+]1(CC(O)COc2ccccc2)CCN(C(=O)c2ccc([N+](=O)[O-])cc2)CC1` (configuration not stated): the Potency result is “inactive”. Regarding `Cc1ccc(S(=O)(=O)NN=C2CC(C)(C)CC(=O)C2(C)C)cc1`, the Potency result was “inactive”. As to `CCCCC(=O)NC(c1ccc(OC)c(OC)c1)c1ccc2cccnc2c1O` (configuration not stated), the Potency was 1.3 µM (active). Same read-out and setting: with `CC(=O)c1cccc(OCC(=O)OCC(=O)Nc2cc(S(=O)(=O)N3CCCCC3)ccc2C)c1` the entry was “inactive”. Still for that read-out and setting: the result for `N#Cc1ccc(C(C(=O)NCc2ccccc2)n2c(=O)c(-c3ccco3)nc3ccccc32)cc1` (configuration not stated) reads 20.6 µM (active).

With `Cc1nc2nc(SCC(=O)NCc3ccco3)nn2c(C)c1Cc1ccccc1`, the Potency entry is “inactive”.

As to `Cc1ccc(CC2CC(=O)N(c3nc(C)cc(C)n3)C2=O)cc1` (configuration not stated), the Potency result is “inactive”.

In the case of `CCOc1ccc(N=C2NC(=O)S/C2=C\c2ccc(O)cc2)cc1`, the Potency result was “inactive”. Regarding `COCC(C)NCc1cc(Br)ccc1OC` (configuration not stated), the Potency result is “inactive”. As to `CCOc1ncccc1C(=O)NCCc1ccc(OC)cc1`, the Potency is 18.4 µM (active). As for `Cc1cccc(CSc2nnc(C)c(=O)n2N)c1`, the Potency entry is “inactive”.

As for `COC(=O)CCCC1=CC2=C(c3ccccc3)C(=O)C(C)(OC(=O)C3CCCC3)C(=O)C2=CN1c1ccc(OC)cc1` (configuration not stated), the Potency was 20.6 µM (active).

As for `COc1ccc2c(c1)c(C(=O)N/N=C/c1cccs1)c(C)n2C`, the Potency is 9.2 µM (active). Regarding `COc1cc2nc(SCC(=O)Nc3ccccc3F)n3nc(-c4ccccc4)nc3c2cc1OC`, the Potency entry is “inactive”. `Cn1cnc([N+](=O)[O-])c1Sc1ccccc1`: the Potency is 18.4 µM (active). With `Cc1c(C(=O)NCC(c2ccco2)N2CCCC2)oc2ccc(Cl)cc12` (configuration not stated), the Potency was 20.6 µM (active). Consider `O=C(NCc1cccnc1)c1ccccc1NC(=O)c1c(F)cccc1F`, for which the Potency entry is “inactive”. Same read-out and setting: with `CS(=O)(=O)N1CCN(CC(=O)NC2CCCC2)CC1` the entry was “inactive”; with `NC(=O)COc1ccc(C23CC4CC(CC(C4)C2)C3)cc1`, “inactive”. Turning to `COc1ccc(NC(=O)c2cc(-c3cc(OC)c(OC)c(OC)c3)nc3ccccc23)c(OC)c1`, the Potency is 13 µM (active). For `CCOc1ccccc1NC(=O)CCS(=O)(=O)c1cccc2nsnc12`, the Potency result is “inactive”. Take `CS(=O)(=O)N(Cc1nc2sc3c(c2c(=O)[nH]1)CCCC3)C1CCCCC1`: the Potency was 20.6 µM (active). `COc1cc(C(CCN2CCN(c3ccccc3)CC2)c2c(OC)cc(OC)c3ccc(=O)oc23)cc(OC)c1OC` (configuration not stated): the Potency was 23.1 µM (active).

As to `O=C(O)CSCc1ccc(C(=O)O)o1`, the Potency entry is “inactive”.

For the compound `CCn1c2ccccc2c2cc(NC(=O)COC(=O)c3cc(S(=O)(=O)N4CCCCC4)ccc3Cl)ccc21`, the Potency result is “inactive”. The same measure, in the same setting: the result for `COc1cc(OC)c(NC(=O)Cc2ccc(-n3c(C)nc4cccnc43)cc2)cc1Cl` reads 23.1 µM (active). As for `CCOc1ccc(S(=O)(=O)N2CCC(C(=O)NCC(=O)Nc3cccc(Cl)c3C)CC2)cc1`, the Potency result is “inactive”.

Consider `Cc1cccc(NC(=O)c2nc(S(=O)(=O)Cc3ccccc3)ncc2Cl)c1`, for which the Potency was 0.92 µM (active).

On to `CCOc1ccc(/C=C(\C#N)c2nc3ccccc3c(=O)[nH]2)cc1OC`, for which the Potency result was “inactive”.

Take `COCCNC(=O)c1ccc(N2CCC3(CC2)OCCO3)c([N+](=O)[O-])c1`: the Potency entry is “inactive”. Take `CC(C)c1nc2ccc(C(=O)O)cc2[nH]1`: the Potency result was “inactive”. With `CCC(CO)Oc1cc(NC(=O)c2ccc(Cl)cc2)c2ncn(C(C)C)c2c1` (configuration not stated), the Potency result was “inactive”. With `CC(=O)c1sc(NC(=O)c2ccc(C)cc2)nc1C`, the Potency entry was “inactive”. For `O=S(=O)(Nc1n[nH]c(C(F)(F)F)n1)c1ccccc1`, the Potency result is “inactive”.

Regarding `Cc1occc1C(=O)Nc1cccc(S(=O)(=O)N2CCOCC2)c1`, the Potency entry is “inactive”.

`Cc1ccc(OCCNC(=O)CNC(=O)c2ccc(C)c(C)c2)cc1`: the Potency result was “inactive”. The same measure, in the same setting: with `CCOC(=O)[C@H]1[C@H]2COc3ccccc3[C@@H]2N2C(=O)CN(Cc3ccccc3)C(=O)[C@@]12C` the entry was “inactive”; with `CCOC(=O)[C@]12CCCC=C1N(CCC1=CCCCC1)C(=O)[C@H](CC(=O)NCCCOC)C2`, 14.6 µM (active); with `COC(=O)c1ccc(Nc2ncnc3sccc23)cc1`, “inactive”. As to `CN(C)Cc1c(O)ccc2occ(C(O)c3ccccc3)c12` (configuration not stated), the Potency entry is “inactive”.

With `CN(C)c1ccc(C2N(C)C(=O)c3ccccc3N2C)cc1` (configuration not stated), the Potency result is “inactive”. Take `O=C(Nc1ccc(Br)cn1)c1ccc([N+](=O)[O-])o1`: the Potency is 2.06 µM (active). As to `C=C(C)c1cccc(C(C)(C)NC(=O)NCCN(CC)CC)c1`, the Potency result is “inactive”. Take `CC(C)c1ccc(NS(=O)(=O)c2ccc3[nH]cc(C(=O)NC4CCCC4)c(=O)c3c2)cc1`: the Potency entry was “inactive”. As for `CCOc1cc(C(=S)N2CCOCC2)ccc1OS(=O)(=O)c1ccc(Br)cc1`, the Potency entry was “inactive”. Still for that read-out and setting: with `CN(Cc1ccccn1)Cc1nc(-c2ccc(Cl)cc2)no1` the entry was “inactive”.
